# Compound activity: PubChem BioAssay, National Center for Advancing Translational Sciences (NCATS)
# CCT chaperon mod – High-Throughput Screening for Modulators of Cytosolic Chaperonin Activity; purified chaperonin ATPase assay, HTRF ADP detection, 30 min; activity change, % (no concentration beside the values), hits read low; hit rate 0.3% among 360,000; in the data active = activity change below about -30%; also: % is scaled to controls: 0 for no effect and ±100 for the full control effect
#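 ATPase activity: ADP formed was measured by HTRF Transcreener (665/615 nm ratio) after 30 min at 37 deg C with 10 uM ATP. Compounds screened at one 76 uM concentration against 40 or 20 nM TRiC in Tris pH 7.4/KCl/MgCl2/DTT buffer.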
# PINK1 modulator – A Quantitative High throughput Screen to Identify Chemical Modulators of PINK1 Expression; PINK1 immunofluorescence, high-content cytometry, 24 h; Potency, µM (top dose mostly 76.6 µM), inactives show at the top dose activation (PINK1 increase), hits mostly activators; hit rate 0.2% among 410,000; active = well fitted activation curve with a large enough effect; inconclusive = small, poorly fitted or top-dose-only effect; cell line not stated here; also: potency is read from the fitted curve at half-maximal effect; % of control where 0% means no effect; nearly all actives have a fitted effect of over 65% in size
#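 Measures PINK1 amount and localization on or inside mitochondria by immunofluorescence. Stable cells get compounds at 5 concentrations for 24 hours before fixation and staining; CCCP controls included.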
# p53 reactivator – qHTS assay for re-activators of p53 using a Luc reporter; H1299 p53-A138V BP100-luciferase reporter, luminescence, 24 h; Potency, µM (highest dose often 92.2 µM), for the others: at the top dose activity change, positive = activation, actives largely listed as activators; hit rate 0.063% among 320,000; also: potency is read from the fitted curve at half-maximal effect; % of control where 0% means no effect; nearly all actives have a fitted effect of over 45% in size
#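 H1299 (p53-null), stable ts p53-A138V + BP100-Luc; 1000 cells/well, Opti-MEM/10% FBS; cpd 4 pt, 1:5; 24 h, 37 deg C, 5% CO2; detection reagent 10 min RT; luminescence.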
# 12-LOX inh – Primary qHTS assay for inhibitors of human arachidonate 12S-lipoxygenase (ALOX12): Round 2; Polyunsaturated fatty acid lipoxygenase ALOX12 (Homo sapiens), P18054; purified 12hLO, xylenol orange hydroperoxide absorbance; Potency, µM (top dose mostly 108 µM), inactives show top-dose activity change, negative = inhibition, hits mostly inhibitors; hit rate 1.1% among 580,000; AID 1671190, 2021; also: potency is read from the fitted curve at half-maximal effect; % is scaled to controls: 0 for no effect and ±100 for the full control effect
#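 Purified human 12hLO at 150 nM in 25 mM Hepes, 0.01% Triton X-100, pH 7.0, preincubated 15 min at room temperature with compound. Reaction started with 40 uM arachidonic acid, 30 min at room temperature. Hydroperoxide measured by Fe-xylenol orange, 573/405 nm absorbance ratio.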
# MmCpn inh – Inhibitors of TCP-1 ring complex (TRiC) of Methanococcus maripaludis (MmCpn): qHTS; AID 504842, 2011; purified Mm-Cpn ATPase, ADP Transcreener TR-FRET; Chaperonin Mm-Cpn (Methanococcus maripaludis); hit rate 0.031% among 330,000; Potency, µM (highest dose often 76.9 µM), for the others: top-dose activity, negative = inhibition, most hits filed as inhibitors; also: potency is read from the fitted curve at half-maximal effect; % is scaled to controls: 0 for no effect and ±100 for the full control effect; nearly all actives have a fitted effect of over 80% in size
#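 ATPase read-out: TR-FRET ADP immunoassay (anti-ADP Eu cryptate vs ADP-d2), ex 320 nm, em 590/665 nm; signal drops as ADP forms. Enzyme 25 nM, ATP 10 uM, 30 min at 37°C after 10 min compound preincubation.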
# ASM inhibitor – Inhibitors of Secretory Acid Sphingomyelinase (S-ASM): qHTS. Sphingomyelin phosphodiesterase (Homo sapiens), P17405. placental ASM, HMU-PC fluorogenic substrate, 60 min. Potency, µM (series often up to 57.5 µM), for the others: at the top dose activity change, negative = inhibition, usual class: inhibitors. hit rate 0.006% among 340,000. AID 504937, 2011; also: potency is read from the fitted curve at half-maximal effect
# Target sequence (P17405 47-631 limits assumed): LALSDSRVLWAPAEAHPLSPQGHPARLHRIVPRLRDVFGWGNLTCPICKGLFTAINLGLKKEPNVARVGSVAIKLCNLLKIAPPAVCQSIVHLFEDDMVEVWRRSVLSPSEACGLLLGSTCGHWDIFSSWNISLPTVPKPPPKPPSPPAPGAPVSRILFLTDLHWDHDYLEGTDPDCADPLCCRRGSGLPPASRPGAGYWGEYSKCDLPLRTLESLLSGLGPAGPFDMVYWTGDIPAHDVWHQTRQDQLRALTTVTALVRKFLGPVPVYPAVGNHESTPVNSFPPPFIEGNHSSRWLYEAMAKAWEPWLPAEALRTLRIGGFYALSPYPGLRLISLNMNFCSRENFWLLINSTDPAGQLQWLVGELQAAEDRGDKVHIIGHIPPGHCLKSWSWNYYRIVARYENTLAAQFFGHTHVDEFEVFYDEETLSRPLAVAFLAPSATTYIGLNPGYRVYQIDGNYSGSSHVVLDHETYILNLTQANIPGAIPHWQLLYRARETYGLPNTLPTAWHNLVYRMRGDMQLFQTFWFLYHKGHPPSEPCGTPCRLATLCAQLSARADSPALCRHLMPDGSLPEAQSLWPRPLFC
#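 Human placenta-derived ASM enzyme was preincubated with compound for 10 minutes at room temperature, then given fluorogenic substrate HMU-PC0 (9 uM final) for 60 minutes at 37 °C; a pH 10 stop preceded fluorescence reading at Ex 386/Em 447 nm.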
# Active calls of the source: *; ? = inconclusive; . = no result given; ! = not confirmed by another sample; [ ] = remark or other dose. The list is not random: actives were taken first. Their share in the collection is about 1.4%. Unless noted, calls follow the shape of the dose curve; as a rule, active = well fitted curve in the direction sought with a large enough effect; inconclusive = small, poorly fitted or top-dose-only effect, or another doubt; inactive = no such curve, though single readings can be large; an effect the other way counts as inactive or inconclusive.
SMILES,CCT chaperon mod,PINK1 modulator,p53 reactivator,12-LOX inh,MmCpn inh,ASM inhibitor
CC[n+]1c2ccccc2cc2ccccc21,.,2.0%,.,.,.,.
CCOC(=O)c1c(S(=O)(=O)N2CCCCCC2)c(C)n(C)c1C,0.2,0.6%,0.0%,137.8%,2.2%,-2.5%
Clc1cc(Cl)c(N/N=C/C(Br)=C/c2ccccc2)c(Cl)c1,.,.,.,6.31µM*,.,.
O=C(NN=Cc1ccc(N2CCOCC2)s1)c1ccc([N+](=O)[O-])cc1,1.5,15.8µM*,7.7%,-9.0%,-2.6%,-4.9%
CCOCCCNC(=O)CSCCCC(=O)Nc1c(C)cc(C)cc1C,.,.,.,13.6%,.,.
S=C1NC2(CCCCCC2)NN1c1ccccc1,.,.,.,1.41µM*,.,.
O=C(NCc1cccnc1)c1ccc2nc(-c3ccccc3)c(-c3ccccc3)nc2c1,.,.,.,20.6%,.,.
O=C(Nc1nnc(-c2ccco2)s1)C1CCCCC1,0.5,-2.3%,?,94.1%,-3.8%,1.7%
COc1ccc2c(c1)OC[C@H]1[C@H]2N2C(=O)CN(Cc3ccco3)C(=O)[C@@]2(C)[C@H]1c1ccccc1,-3.8,1.2%,-11.6%,7.08µM*,0.4%,-6.2%
Cc1ccc(-c2cc(C(=O)O)c3cc(Br)ccc3n2)cc1,.,.,.,-2.8%,.,.
CC(C)(C)OC(=O)NCCCC[C@H](NC(=O)c1nc[nH]c1C(=O)N[C@@H](CCCCNC(=O)OC(C)(C)C)C(=O)OC(C)(C)C)C(=O)OC(C)(C)C,1.5,1.8%,-3.3%,10.2%,-0.9%,1.5%
CCS(=O)(=O)N1CC2(CN(C(=O)Cc3ccccn3)[C@@H](CO)c3[nH]c4cc(OC)ccc4c32)C1,.,.,.,-27.7%,.,.
CC(C)C(=O)Nc1ccc2[nH]cc(C(C(=O)O)N3CCN(c4ccccc4)CC3)c2c1 (configuration not stated),.,.,.,-21.3%,.,.
CC1(CNc2ccccc2)COc2ccc(C(=O)NCc3ccc(F)cc3)cc2N1 (configuration not stated),.,.,.,55.9%[176 µM],.,.
Cc1nc(NC(=O)CSc2nccn2C)sc1C(=O)N(C)C,1.2,0.4%,15.4%,17.8µM*,1.0%,-1.3%
CN(Cc1ccc(C(F)(F)F)cc1)C(=O)C1CCC(=O)N(C2CC2)C1 (configuration not stated),-1.6,1.4%,16.4%,-47.9%,-6.1%,0.7%
Cc1ccc(NC(=O)CSc2nnc(Cc3ccccc3)n2-n2cccc2)c(C)c1,.,.,.,-31.0%,.,.
S=C(Nc1ccc(Nc2ccccc2)cc1)Nc1ccccn1,0.7,0.7%,0.9%,5.62µM*,-1.6%,-11.8%
CCOC(=O)N1CCN(CCC(=O)Nc2cccc(Br)c2)CC1,-95.6*!,0.4%[38.3 µM],-2.9%,3.7%,-2.5%,-0.9%
O=C(O)CN1C(=O)/C(=C\c2ccccc2OCc2ccc(Cl)cc2Cl)SC1=S,-0.6,4.6%,-39.1%,-41.7%,2.2%,4.7%
COC(=O)CNCc1cccc(F)c1,.,.,.,-54.5%,.,.
Cc1ccc(C(=O)c2sc(Nc3ccc(Cl)cc3C)nc2N)cc1,.,.,.,28.2µM*,.,.
CC(C)Cc1ccc(CN2C(C)C(=O)N(Cc3cn(Cc4ccco4)nn3)CCS2(=O)=O)cc1 (configuration not stated),0.2,5.6%,.,14.1µM*,.,.
O=C(CSc1nc2ccccc2s1)Nc1cc(C(F)(F)F)cc(C(F)(F)F)c1,.,.,.,4.6%,.,.
CN1CCN(NC(=S)NCCc2ccccc2)CC1,.,.,.,10.3%,.,.
SMILES,CCT chaperon mod,PINK1 modulator,p53 reactivator,12-LOX inh,MmCpn inh,ASM inhibitor
NS(=O)(=O)Cc1cccc(C(=O)O)c1,.,.,.,-9.0%,.,.
O=C(/C=C/C=C/c1ccccc1)c1ccco1,1.5,4.2%,22.4µM*,?,-0.6%,23.3%
CCOC(=O)C(NC(=O)c1ccc(OC)cc1)(Nc1cc(Cl)ccc1OC)C(F)(F)F (configuration not stated),.,.,.,33.3%,.,.
CCCCCCCCn1c2c(c(=N)c3ccccc31)CCC2,-1.4,12.6µM*,-2.0%,?,-3.5%,-14.3%
O=C1CCCC2=C1C(c1cccnc1)C1=C(CCCC1=O)N2,.,.,.,43.0%,.,.
Cc1ccc(S(=O)(=O)N2CCC(C(=O)NCc3cnn(-c4ccccc4)c3)CC2)cc1,.,.,.,-91.9%,.,.
CC(C)C[C@@H](CN1CCCC1CN1C(=S)NC[C@@H]1Cc1ccccc1)N1C[C@H](Cc2ccccc2)N(CC2CCCCCC2)C1=S (some centres not stated),0.6,1.6%,.,35.5µM*,.,.
NCC1Cn2cccc2CN1Cc1ccccc1 (configuration not stated),.,.,.,244.7%,.,.
O=S(=O)(Nc1ccc(Nc2ccccc2)cc1)c1ccc(F)cc1,-1.8,3.5%,.,27.6%,.,-9.7%
COc1ccc(C2=Nc3ccccc3N(C(=O)c3ccc4c(c3)OCO4)C2C(=O)Nc2c(C)cccc2C)cc1 (configuration not stated),.,.,.,-59.7%,.,.
COC(=O)[C@H](CC(C)C)N(Cc1cn(CC2CCCCC2)nn1)S(=O)(=O)c1ccc(F)cc1Br,.,.,.,10µM*,.,.
Nc1nc(-c2ccc(Cl)cc2)nnc1-c1ccc(Br)cc1,0.0,44.7µM*,6.9%,2.1%,-4.5%,1.5%
CC1CCN(S(=O)(=O)c2cc3cc(Cl)ccc3oc2=O)CC1,.,.,.,-13.5%,.,.
O=C(OCC(=O)N1N=C(c2ccc(Cl)cc2)CC1c1ccco1)c1cncc(Br)c1 (configuration not stated),-0.1,4.4%,12.2%,7.94µM*,-5.7%,-11.8%
CC1(C)CC(=O)C/C(=N\NC(=O)C2CC23CCC3)C1 (configuration not stated),0.9,3.8%,-8.2%,293.6%,50.1µM*,9.4%
O=C(Cc1ccc(F)cc1)N1CCn2c(nn(-c3ccc(F)cc3)c2=O)C1,.,.,.,10.4%,.,.
O=C(c1cc(-c2ccc(F)cc2)nc2ccccc12)N1CCC(c2nc(C3CCOCC3)no2)C1 (configuration not stated),.,.,.,9.0%,.,.
CCCCc1c(C)nc2ccc(OC)cc2c1SCCC(=O)O,-2.1,0.0%,7.2%,44.7µM*,-7.6%,6.5%
